# Compound activity from PubChem BioAssay.
# Only some compounds are listed: those with a hit (about 7.6% of all), similar ones and a draw of the others.
# M1 ag: agonists of M1 muscarinic receptor; CHO-M1 cells, Fluo-4 calcium fluorescence, agonist mode; hits give high values; B-score at 10 µM; 3% of 64,000 active;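 active means fluorescence rise, raw or as B-score row- and column-corrected plate score, outside the 99.7% band of its plate's samples, either direction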
# M1 antag: antagonists of rat M1 muscarinic receptor | CHO-M1 cells, Fluo-4 calcium, ACh EC80 antagonist mode; hits give low values | 3.4% of 64,000 active | P08482 | B-score at 10 µM;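 active means calcium fluorescence response, raw or row-and-column corrected B-score, differing from the plate sample mean either way at a set confidence level, mostly lower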
# PLAP activator: activators of human placental alkaline phosphatase | AID 696 | activation fold at 20 µM | 1.2% of 96,000 active | P05187 | purified PLAP enzyme, luminescent substrate read-out; hits give high values; in the data active means activation fold above about 2
# Target sequence (P05187 whole entry, looked up): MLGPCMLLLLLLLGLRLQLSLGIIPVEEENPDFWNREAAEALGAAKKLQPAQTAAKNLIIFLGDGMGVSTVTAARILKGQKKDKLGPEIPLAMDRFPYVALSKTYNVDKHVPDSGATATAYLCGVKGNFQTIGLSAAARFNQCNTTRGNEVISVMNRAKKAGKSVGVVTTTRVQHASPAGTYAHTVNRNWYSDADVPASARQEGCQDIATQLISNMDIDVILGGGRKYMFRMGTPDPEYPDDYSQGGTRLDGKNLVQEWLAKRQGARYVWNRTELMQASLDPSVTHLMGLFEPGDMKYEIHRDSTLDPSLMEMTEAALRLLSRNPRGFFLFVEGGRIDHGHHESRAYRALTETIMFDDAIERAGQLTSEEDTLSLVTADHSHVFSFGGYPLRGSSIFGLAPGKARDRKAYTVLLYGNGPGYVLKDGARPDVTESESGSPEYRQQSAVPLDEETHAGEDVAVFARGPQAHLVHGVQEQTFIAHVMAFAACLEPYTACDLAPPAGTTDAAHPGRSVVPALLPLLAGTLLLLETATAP
# Cav32 inh: blocks human Cav3.2 T-type calcium channel; 4% of 100,000 active; B-score at 10 µM; Cav3.2-expressing cells, Fluo-4 calcium fluorescence FDSS; hits give low values; O95180;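 active means single-dose well whose peak fluorescence ratio is a statistical outlier from its plate by either plate-standardised score or position-corrected B-score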
# M1 antag confirm: M1 muscarinic receptor (rat) antagonism, confirmed; shares compounds with M1 antag; CHO-M1 cells, Fluo-4 calcium, ACh EC80 antagonism; hits give low values; calcium response (max-min fluorescence) at 10 µM; 43% of 1,700 active; AID 677;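 active means calcium response below the same-plate mean of wells given acetylcholine alone at its 80%-effect dose, minus 3 SD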
# mGluR4 antag: selectivity test for M1 antagonists: human mGluR4 receptor; fluorescence response (max-min) at 10 µM; CHO-mGluR4 calcium flux, Fluo-4 fluorescence, glutamate EC80; hits give low values; 0.9% of 1,700 active; shares compounds with M1 antag;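 active means fluorescence response below the plate's average for near-maximal glutamate wells, less 3 SD of those wells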;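 further: raw unnormalized fluorescence span taken in the window right after glutamate addition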
# Hits are given with their value; - = inactive; . = no result shown.
SMILES,M1 ag,M1 antag,PLAP activator,Cav32 inh,M1 antag confirm,mGluR4 antag
CCOc1ccc(OCC)c(NC(=O)CN(c2ccc(C)cc2)S(=O)(=O)c2c(C)noc2C)c1,-,-,-,-,.,.
CCCN(CCC)CCCNC(=O)c1cc2cc3ccc(OC)cc3nc2o1,-,-7,-,-,437,-
COc1ccc(CNc2ccc3c(c2)nc(C)n3C)cc1,-,-,-,-,.,.
CCSc1nc2c(c(=O)n1Cc1ccccc1)SC(C)C2 (stereo not drawn),-,-3.7,-,-,373,-
CCN1C(=O)c2ccccc2S(=O)c2ccc(C(=O)N3CCN(C(=O)c4ccco4)CC3)cc21 (stereo not drawn),-,-1.3,-,-,-,-
COc1ccccc1CNC(=O)C1CCN(C(=O)N(C)C)CC1,.,.,-,-,.,.
COc1ccc(-c2nc(-c3cccs3)c(-c3cccs3)[nH]2)cc1OC,.,.,-,-,.,.
CC(C)CC(=O)N1CCN(C(=O)c2cccc(F)c2)CC1,-,-2.2,-,-,-,-
CN(C)c1ccc(C2C3C(=O)N(c4ccc(C(=O)O)cc4)C(=O)C3ON2c2ccccc2)cc1 (stereo not drawn),-,-2.5,-,-,15,-
CCc1ccccc1NC(=O)C1NC(=O)CC1c1ccccc1 (stereo not drawn),.,.,-,-,.,.
CCn1c(COc2ccccc2C)nc2ccccc21,.,.,.,-,.,.
COc1ccccc1N1CCN(C(=O)C2c3ccccc3Oc3ccccc32)CC1,-,-1.3,-,-5.8,-,-
CC1=C(CC/C(C)=N/NC(N)=S)C(C)(C)CCC1,.,.,.,-,.,.
CN(C(=O)c1cc2sccc2n1C)C1CCCCC1,-,-3.2,-,-,-,-
CCN(CC)S(=O)(=O)c1cccc(C(=O)NC(C(=O)Nc2nnc(C3CC3)s2)C(C)C)c1 (stereo not drawn),-,-2.6,-,-,-,-
C=CCSc1nc(N)c(C(=O)Nc2ccccc2C)cc1C(N)=O,-,-3,-,.,-,-
COC(C[C@@H]1O[C@H]1[C@@H](O)COCc1ccccc1)OC,.,.,.,-,.,.
Oc1ccc(Nc2nc(NCC3CCCO3)c3ccccc3n2)cc1 (stereo not drawn),-,-5.7,-,-,483,-
Cn1c(SCC(=O)N2CCN(S(=O)(=O)c3ccccc3)CC2)nc2ccccc21,.,.,-,-,.,.
Cc1ccccc1OCC(=O)Nc1ccccc1N1CCCCC1,-,-,-,-,.,.
O=C(O)c1cc(-c2ccccc2)nn1CC1CC(c2cccc([N+](=O)[O-])c2)=NO1 (stereo not drawn),.,.,.,-,.,.
COC(=O)c1ccc(C2c3c(n[nH]c3C)C(=O)N2c2ccc(C)cc2)cc1 (stereo not drawn),-,-1,2.3,-,450,-
CCN(CC)Cc1cc2ccccc2c2c1COC2,-,-2.3,-,-,473,-
COC(=O)c1ccc(COc2cccc(OC)c2)o1,-,-2.4,-,-,-,-
O=C(c1ccc(CN2CCc3ccccc3C2)cc1)N1CCc2ccccc2C1,.,.,-,.,.,.
SMILES,M1 ag,M1 antag,PLAP activator,Cav32 inh,M1 antag confirm,mGluR4 antag
O=C1[C@@H]2[C@H](C(=O)N1Cc1ccco1)[C@H]1C=C[C@@H]2C1,.,.,-,-,.,.
Cc1ccc(C(=O)C(NC(=O)c2ccco2)Nc2sc3c(c2C(N)=O)CCCC3)cc1 (stereo not drawn),.,.,.,-,.,.
COc1cc(NC(=O)c2ccc3c(c2)OCO3)c2ncccc2c1,-,-,.,-,.,.
COc1cccc(-n2ccnc2SCC(=O)NCc2ccccc2)c1,-,-2.7,-,.,-,-
O=C(NCCN1CCCCCC1)c1ccc(CS(=O)(=O)c2ccc(Br)cc2)o1,-,-3,-,-,470,-
CCOC(=O)C1=C(N)Oc2cc(C)n(C)c(=O)c2C1c1ccncc1 (stereo not drawn),.,.,-,-,.,.
O=C(NCCN1CCOCC1)c1ccc2c(c1)N(Cc1ccccc1F)C(=O)CS2,-,-3.8,-,.,172,-
O=C(Nc1ccc(S(=O)(=O)N2CCOCC2)cc1)c1ccc(Cl)cc1,-,-,.,-,.,.
COc1cc(OC)cc(C(=O)Nc2cccc(NC(C)=O)c2)c1,-,-3.6,-,-,-,-
CCN(CC)C(=O)C1CCN(Cc2ccc(Br)cc2)CC1,-,-,-,-,.,.
O=C(Nc1c(Cl)cccc1Cl)c1cc(=O)n(Cc2ccccc2)c(=O)[nH]1,.,.,-,-,.,.
O=C(Nc1sccc1C(=O)N1CCOCC1)c1cccnc1,-,-5.1,-,-,-,-
O=C(CN1C(=O)NC2(CCCCCC2)C1=O)N1CCN(S(=O)(=O)c2ccc(Cl)cc2)CC1,.,.,-,-,.,.
CCC(c1nnnn1Cc1ccco1)N1CCC(C(N)=O)CC1 (stereo not drawn),-,-,-,-,.,.
CCN(CC)C(=O)C1CC(=O)N(c2ccc(F)c(Cl)c2)C1 (stereo not drawn),-,-,-,-,.,.
Cc1ccc(C)c(N2CCN(S(=O)(=O)c3ccc4c(c3)OCCO4)CC2)c1,-,-1,-,-,-,-
CCOC(=O)c1cnc2c(C)c(-c3ccccc3)[nH]n2c1=O,.,.,-,-,.,.
Cc1cccc(-n2nc3c(c2NC(=O)c2ccc(S(=O)(=O)N4CCOCC4)cc2)CSC3)c1C,-,-,-,.,.,.
COc1cc(-c2nc(S(=O)(=O)c3ccc(C)cc3)c(N3CCOCC3)o2)cc(OC)c1OC,-,-13,-,.,-,-
CC1CCCN(CCCNC(=O)c2coc3nc4ccccc4nc23)C1 (stereo not drawn),-,-1.8,-,-,365,-
Clc1ccc2nc(C3CCN(Cc4nnnn4C4CCCCC4)CC3)[nH]c2c1,.,.,.,-,.,.
CCC(CC)C(=O)N=C1SC2CS(=O)(=O)CC2N1CCc1ccc(OC)cc1 (stereo not drawn),.,.,-,-,.,.
COc1ccccc1CNC(=O)c1cnn2c(C(F)F)cc(C)nc12,.,.,-,-,.,.
Cc1ccc(NC(=O)CS(=O)CC(=O)NC2CCN(Cc3ccccc3)CC2)c(C)c1 (stereo not drawn),-,-7.8,-,-,-,-
CC1CCN(c2nc3ccc(C(=O)N4CCN(Cc5ccc6c(c5)OCO6)CC4)cc3s2)CC1,.,.,-,.,.,.
SMILES,M1 ag,M1 antag,PLAP activator,Cav32 inh,M1 antag confirm,mGluR4 antag
N#CC1=C(N)N2C(=C(C#N)C13CCN(Cc1ccccc1)CC3)Nc1ccccc12,-,-3.4,-,-,405,-
Cc1cccc(COCC(Cc2ccccc2)N2CCN(C(=O)c3cccc(C)c3)CCC2=O)c1 (stereo not drawn),.,.,.,-,.,.
COc1ccc(Br)cc1CN1CCCC(C(=O)N2CCCCCC2)C1 (stereo not drawn),-,-3.1,-,-,313,-
C=CCn1c(SCc2nc3ccccc3[nH]2)nnc1-c1ccncc1,-,-16,-,-,-,-
Cn1c(C(=O)NC2CCCCC2)cc2sccc21,-,-,-,-,.,.
CCCCN(CC)CCCNC(=O)c1cc2cc3ccc(OC)cc3nc2o1,-,-4.7,-,-,-,-
O=C(NCc1cccnc1)NC1(C(F)(F)F)Oc2ccc(Cl)cc2O1 (stereo not drawn),-,-1.6,-,-,410,-
Cc1cccc(NC(=O)CN2NS(=O)(=O)c3ccccc3C2=O)c1,.,.,-,-,.,.
